G9a inh = blocks human histone lysine methyltransferase G9a | Q96KQ7 | G9a H3K9 monomethylation, AlphaScreen, 2 h | Potency, µM (titrated, usually from 102 µM), inactives show at the top dose activity, negative = inhibition, hits mostly inhibitors | hit rate 8.8% among 350,000 | AID 504332; also: % is scaled to controls: 0 for no effect and ±100 for the full control effect; nearly all actives have a fitted effect of over 75% in size
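Using a bead-based AlphaScreen, monomethylated H3K9 product from 2 h room-temperature reactions (G9a 20 nM, peptide 500 nM, SAM 20 uM) was detected with 0.5 ug/mL rabbit anti-H3K9me1 antibody.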
HP1b chromo inh = blocks HP1-beta chromodomain binding to methylated histone tails | Potency, µM (highest dose often 114 µM), inactives show at the top dose activity change, negative = inhibition, usual class: inhibitors | P83916 | AlphaScreen HP1-beta / biotin-H3K9me3 peptide binding | AID 540317 | hit rate 0.56% among 390,000; also: nearly all actives have a fitted effect of over 70% in size
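HP1-beta protein (50 nM final) preincubated 30 min at room temperature with biotinylated H3(1-18)K9me3 peptide (50 nM) in PBS pH 7.4, 0.01% Tween-20, then compound added for 30 min. AlphaScreen streptavidin donor/nickel chelate acceptor beads (10 ug/mL final), 30 min dark, luminescence read.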
GLS inhibitor = blocks human kidney-isoform glutaminase activity; Potency, µM (highest dose often 45.5 µM), for inactives: at the highest dose activity change, negative = inhibition, most hits filed as inhibitors; GLS enzymatic activity, qHTS titration; O94925; hit rate 0.21% among 410,000; also: % is scaled to controls: 0 for no effect and ±100 for the full control effect
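Two-point fluorescence kinetic (t0, 30 min RT) for hKGA; glutamate detected via glutamate oxidase–HRP–Amplex Red. Substrate: 1 mM L-glutamine solution; buffer 45 mM KH2PO4, pH 8.2.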
L3MBTL1 block = L3MBTL1 (human) inhibition. Q9Y468. AlphaScreen L3MBTL1–H3K9me1 peptide binding. Potency, µM (titrated, usually from 57.1 µM), without a hit: top-dose activity, negative = inhibition, hits mostly inhibitors. hit rate 0.66% among 230,000. AID 485360; also: % is scaled to controls: 0 for no effect and ±100 for the full control effect; nearly all actives have a fitted effect of over 60% in size
Target sequence (Q9Y468 whole entry, looked up): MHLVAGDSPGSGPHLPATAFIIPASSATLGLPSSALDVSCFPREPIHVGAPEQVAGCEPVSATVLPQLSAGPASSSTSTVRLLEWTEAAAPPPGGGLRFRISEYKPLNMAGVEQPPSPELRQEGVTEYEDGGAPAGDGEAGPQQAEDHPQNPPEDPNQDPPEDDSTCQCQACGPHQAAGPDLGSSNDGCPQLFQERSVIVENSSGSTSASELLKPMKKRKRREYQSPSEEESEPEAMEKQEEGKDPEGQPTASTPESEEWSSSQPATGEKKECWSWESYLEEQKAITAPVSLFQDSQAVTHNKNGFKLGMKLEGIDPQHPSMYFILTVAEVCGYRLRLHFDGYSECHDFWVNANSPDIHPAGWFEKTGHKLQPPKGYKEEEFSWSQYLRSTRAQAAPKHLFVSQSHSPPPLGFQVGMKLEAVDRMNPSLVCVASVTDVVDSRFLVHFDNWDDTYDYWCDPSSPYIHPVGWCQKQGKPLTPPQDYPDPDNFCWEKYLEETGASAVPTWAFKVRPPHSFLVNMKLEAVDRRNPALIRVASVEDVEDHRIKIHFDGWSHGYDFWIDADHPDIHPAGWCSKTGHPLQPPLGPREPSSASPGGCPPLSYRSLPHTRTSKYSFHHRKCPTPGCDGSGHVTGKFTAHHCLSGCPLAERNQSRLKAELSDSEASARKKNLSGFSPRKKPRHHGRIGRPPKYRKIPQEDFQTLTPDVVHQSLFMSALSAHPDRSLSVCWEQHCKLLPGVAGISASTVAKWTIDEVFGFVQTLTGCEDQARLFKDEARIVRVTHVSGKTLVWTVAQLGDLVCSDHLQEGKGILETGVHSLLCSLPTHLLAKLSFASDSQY
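L3MBTL1 (50 nM) pre-complexed 30 min with biotinylated H3(1-15)K9me1 peptide (75 nM), then compounds added for 30 min at room temperature; AlphaScreen streptavidin donor/nickel chelate acceptor beads (10 ug/mL final) read after 30 min dark incubation.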
BAZ2B block = BAZ2B (human) inhibition; AlphaScreen BAZ2B-H3K14Ac peptide displacement; Potency, µM (doses to about 114 µM), for the others: top-dose activity change, negative = inhibition, usual class: inhibitors; hit rate 4.4% among 360,000; also: % is scaled to controls: 0 for no effect and ±100 for the full control effect; nearly all actives have a fitted effect of over 60% in size
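BAZ2B 50 nM plus b-H3(5-23)K14Ac 50 nM, PBS pH 7.4/0.01% Tween-20, 30 min RT; compound added (max 110 uM), 30 min RT; streptavidin donor/Ni-chelate acceptor beads 10 ug/mL final, 20 min dark; AlphaScreen read.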
JMJD2A Tudor inh = JMJD2A Tudor domain (human) inhibition; AlphaScreen JMJD2A-Tudor / H3K4me3 peptide binding; hit rate 4.4% among 390,000; Potency, µM (highest dose often 114 µM), for the others: at the top dose activity change, negative = inhibition, hits mostly inhibitors; AID 504339; also: % is scaled to controls: 0 for no effect and ±100 for the full control effect; nearly all actives have a fitted effect of over 50% in size
The depositor's hits bear a star; ? = inconclusive; . = not tested or not shown; [ ] = another dose, or the depositor's remark. Sampled rows, rich in hits. Any-hit rate of the full collection: about 10%. Calls follow the shape of the dose curve; as a rule, active = well fitted curve in the direction sought with a large enough effect; inconclusive = small, poorly fitted or top-dose-only effect, or another doubt; inactive = no such curve, though single readings can be large; an effect the other way counts as inactive or inconclusive. Potency is read from the fitted curve at half-maximal effect.

SMILES	G9a inh	HP1b chromo inh	GLS inhibitor	L3MBTL1 block	BAZ2B block	JMJD2A Tudor inh
CC(=O)C1=C(O)C(=O)N(CCc2ccccc2)C1c1ccccc1[N+](=O)[O-] (stereo unspecified)	1%[59 µM]	-6%	-11%	11%	4%	7%
CCn1cc2nc(SCc3ccccc3F)n(Cc3ccc(C)cc3)c(=O)c2n1	-7%[59 µM]	16%	1%	.	-2%	-14%
COc1ccc(-c2[nH]c(-c3ccc(C)cc3)nc2SCC(=O)NCc2ccco2)cc1OC	50µM*	46%	0%	.	6%	-19%
COc1ccc(NC(=O)c2ccc(-c3nc(CSc4ccc(C)cc4)c(C)o3)cc2)cc1Cl	-8%[59 µM]	7%	1%	.	-9%	-22%
CSc1ccc(CNC(=O)Cc2csc3ccccc23)cc1	-2%[59 µM]	24%	-2%	.	0%	-10%
COc1ccccc1N1CCN(C(=O)Cn2cnc3onc(-c4ccc(F)cc4)c3c2=O)CC1	-11%[59 µM]	-14%	-6%	.	1%[57.1 µM]	-30%
O=C(OCC(=O)N1CCc2ccccc21)c1ccc[nH]c1=O	-16%	0%	0%	1%	-10%	14µM*
O=C(OCC#CCSc1nnc(-c2cccc3ccccc23)o1)c1csc2ccccc12	.	.	.	.	.	9%
COc1cccc(CN2CCCCC2C(=O)O)c1 (stereo unspecified)	9%	18%	0%	10%	-1%	-18%
Cn1nnc2c(N3CCCCC3)ncnc21	-2%[59 µM]	36%	0%	.	0%	-3%
COc1ccc(O)c(CN2CCN(C/C=C/c3ccccc3)CC2)c1	?	-20%	24%	-5%	?	56µM*
Cc1ccc(C(=O)N/C(=C/c2ccccc2)C(=O)NCc2ccncc2)cc1	33%[59 µM]	35%	-1%	-2%	0%	-5%
CCN(C(=O)CSc1ncc2c(n1)-c1cc(Cl)ccc1N(Cc1ccccc1)S2(=O)=O)c1cccc(C)c1	9%[59 µM]	7%	-6%	.	3%	-13%
Cc1ccc(C(C)C)c(OCC(=O)c2c(O)c3ccccc3oc2=O)c1	.	-1%	12%	.	.	45µM*
Cc1ccc2[nH]c3c(N4CCN(Cc5ccc6c(c5)OCO6)CC4)ncnc3c2c1	50µM*	.	.	-3%	?	.
Cc1cc(/C([O-])=C(/C(=S)Nc2ccc(F)cc2)[n+]2ccccc2)c(C)n1-c1ccc(F)cc1	?	.	1%	-8%	45µM*	50µM*
COc1cccc(-c2nn3c(-c4ccco4)nnc3s2)c1	45µM*	25%	.	-8%	6%	-19%
C=CCn1c(C)cc(C(=O)COC(=O)c2cncc(Br)c2)c1C	3.2µM*	-6%	2%	-23%	?	?
O=C(O)/C=C/c1ccc(OCc2cccc(F)c2)cc1	-29%	-2%	-12%	.	-13%	14µM*
CCOC(=O)c1nnn(-c2ccccc2)c1C	16%[59 µM]	7%	5%	8%	1%	-5%
CN(C)CCO[C@](C)(c1ccccc1)c1ccccn1	16%[21.5 µM]	.	0%	.	.	.
Clc1ccccc1-c1ccc2ncnc(NCCN3CCOCC3)c2c1	-1%[0.501 µM]	.	.	.	.	.
Cc1ccccc1C(=O)NNC(=O)/C=C\C(=O)O	4.5µM*	-32%	16%	-1%	0%	50µM*
CC1CCc2sc(-c3n[nH]c(=S)o3)cc2C1 (stereo unspecified)	13µM*	29%	24%	-16%	?	-19%
NNc1nc2ccc(Cl)cc2s1	56µM*	-20%	-4%	-4%	50µM*	79µM*

Bioassay records from PubChem BioAssay.
